Test results: the supplement of paper PMC3545927
Some of the results follow. The hit rate among all sequences tested is not known here.

Target: furin, P09958
Test: furin cleavage Z-score vs untreated control; higher = more cleavage, active = 3.5 or more, inactive = 1 or less, 8 variable residues between constant flanks
Summary of the method: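 To give the cleavage Z-score, log read counts were set against furin-free reactions, lowess-adjusted and scaled by median absolute deviation. These counts came from PCR adapter-tagged, sequenced DNA released when purified furin cut 8-mer peptides fused to a cDNA oligonucleotide and held on magnetic beads by their N-terminus. Digests were 0.01 ml, 1:10 enzyme:substrate, in 50 mM HEPES pH 7.5 with CaCl2 and NaCl, for 7.5, 15 or 30 min.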

Sequence of furin, P09958 (P09958 whole entry): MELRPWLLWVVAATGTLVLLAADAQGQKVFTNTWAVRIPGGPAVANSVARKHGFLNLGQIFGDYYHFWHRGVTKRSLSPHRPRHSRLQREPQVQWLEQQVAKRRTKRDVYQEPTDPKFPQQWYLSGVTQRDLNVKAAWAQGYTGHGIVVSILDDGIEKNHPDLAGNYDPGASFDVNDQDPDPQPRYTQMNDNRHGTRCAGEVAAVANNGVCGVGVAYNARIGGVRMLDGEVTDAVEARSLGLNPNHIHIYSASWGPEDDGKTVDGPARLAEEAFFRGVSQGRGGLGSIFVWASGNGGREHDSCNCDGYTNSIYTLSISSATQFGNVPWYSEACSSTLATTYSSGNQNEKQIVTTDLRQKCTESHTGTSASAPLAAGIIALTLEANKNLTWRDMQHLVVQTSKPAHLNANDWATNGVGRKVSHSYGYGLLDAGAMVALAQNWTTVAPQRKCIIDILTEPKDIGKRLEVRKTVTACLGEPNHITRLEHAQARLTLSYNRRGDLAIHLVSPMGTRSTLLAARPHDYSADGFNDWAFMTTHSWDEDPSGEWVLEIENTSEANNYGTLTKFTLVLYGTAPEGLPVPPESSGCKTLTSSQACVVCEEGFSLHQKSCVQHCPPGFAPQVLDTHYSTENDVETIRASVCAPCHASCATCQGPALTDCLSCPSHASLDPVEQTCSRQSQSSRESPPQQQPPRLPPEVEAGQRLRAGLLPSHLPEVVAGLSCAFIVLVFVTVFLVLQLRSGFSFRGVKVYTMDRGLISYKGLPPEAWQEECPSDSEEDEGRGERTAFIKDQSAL

Sequence | furin cleavage Z-score (7.5 min) | furin cleavage Z-score (15 min) | furin cleavage Z-score (30 min)
CAVIAPAVQTAGNASASA [HC1033] | 0.392 (inactive) | 0.329 (inactive) | 0.692 (inactive)
CAFFTELDGVAGNASASA [HC1221] | -0.975 (inactive) | -0.00103 (inactive) | -0.854 (inactive)
CAEVPCHRPFAGNASASA [HC2407] | -0.191 (inactive) | 0.106 (inactive) | 0.623 (inactive)
CAECVVCCSMAGNASASA [HC2140] | 0.85 (inactive) | 1.09 | -0.883 (inactive)
CAEVPCHRPYAGNASASA [HC2409] | 0.869 (inactive) | -0.249 (inactive) | 1.01
CAEVVTSCWVAGNASASA [HC2220] | -1.37 (inactive) | 0.202 (inactive) | -0.78 (inactive)
CAVVCCSRSYAGNASASA [HC2053] | -1.24 (inactive) | -0.358 (inactive) | 0.798 (inactive)
CACVCCSMSYAGNASASA [HC2000] | -0.467 (inactive) | -0.374 (inactive) | 0.0175 (inactive)
CAANRRDVRLAGNASASA [FS-322] | 0.0384 (inactive) | -1.82 (inactive) | 1.41
CAMWKCLIRLAGNASASA [HC964] | 0.587 (inactive) | 2.14 | 2
CAMKKRTKRLAGNASASA [FS-365] | 9.31 (active) | 8.89 (active) | 7.26 (active)
CASNQRPKRLAGNASASA [FS-298] | 5.25 (active) | 8.19 (active) | 7.26 (active)
CASPSRTKRLAGNASASA [FS-870] | 7.89 (active) | 8.76 (active) | 6.67 (active)
CAGKKRTVEMAGNASASA [FS-2861] | -0.948 (inactive) | 0.0508 (inactive) | -1.47 (inactive)
